# Data reported in the supplement of paper PMC6555819.
# Columns and labels:
# Assay in all cases: PBM binding z-score (relative to random genomic background probes); higher = stronger binding; sequences stand for … in GC…GCGATTGACAGCGTAGAATGAAGG
# [1] = tested on: FXR:RXRa (NR concentration 270 nM, RXRa partner concentration 90 nM)
# Procedure, shortened: (§1)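 Scanned fluorescence from custom Agilent 4×180K protein-binding microarrays was regression-normalized. Binding z-scores use random background probes as reference. Ligand-free nuclear receptor dimers were incubated on the arrays for 1 h and detected with antibodies against each partner (one per run).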
# [2] = tested on: LXRa:RXRa (NR concentration 270 nM, RXRa partner concentration 90 nM)
# Procedure, shortened: as §1
# [3] = tested on: LXRa homodimer (NR concentration 270 nM)
# Procedure, shortened: as §1
# [4] = tested on: LXRb:RXRa (NR concentration 270 nM, RXRa partner concentration 90 nM)
# Procedure, shortened: as §1
# [5] = tested on: LXRb homodimer (NR concentration 270 nM)
# Procedure, shortened: as §1
# [6] = tested on: PPARa:RXRa (NR concentration 270 nM, RXRa partner concentration 90 nM)
# Procedure, shortened: as §1
# [7] = tested on: PPARg:RXRa (NR concentration 180 nM, RXRa partner concentration 90 nM)
# Procedure, shortened: as §1
# [8] = tested on: PPARg:RXRa 270nM:90nM, anti-RXR (NR concentration 270 nM, RXRa partner concentration 90 nM)
# Procedure, shortened: as §1
# [9] = tested on: PPARg:RXRa 30nM:10nM, anti-RXR (NR concentration 30 nM, RXRa partner concentration 10 nM)
# Procedure, shortened: as §1
# [10] = tested on: PPARg:RXRa 90nM:30nM, anti-RXR (NR concentration 90 nM, RXRa partner concentration 30 nM)
# Procedure, shortened: as §1
# [11] = tested on: PPARg:RXRa DBDmut IVT, anti-RXR (DBD mutation: RXRa K156A/R161A, NR concentration 270 nM, RXRa partner concentration 90 nM)
# Procedure, shortened: as §1
# [12] = tested on: PPARg:RXRa IVT, anti-PPARg (NR concentration 270 nM, RXRa partner concentration 90 nM)
# Procedure, shortened: as §1
# [13] = tested on: PPARg DBDmut:RXRa IVT, anti-PPARg (DBD mutation: PPARg1 K132A/R137A, NR concentration 270 nM, RXRa partner concentration 90 nM)
# Procedure, shortened: as §1
# [14] = tested on: PPARg DBDmut IVT, anti-PPARg (DBD mutation: PPARg1 K132A/R137A, NR concentration 270 nM)
# Procedure, shortened: as §1
# [15] = tested on: PPARg homodimer (NR concentration 180 nM)
# Procedure, shortened: as §1
# [16] = tested on: PXR:RXRa (NR concentration 270 nM, RXRa partner concentration 90 nM)
# Procedure, shortened: as §1
# [17] = tested on: PXR homodimer (NR concentration 270 nM)
# Procedure, shortened: as §1
# [18] = tested on: RARa:RXR (NR concentration 270 nM, RXRa partner concentration 90 nM)
# Procedure, shortened: as §1
# [19] = tested on: RARa homodimer (NR concentration 270 nM)
# Procedure, shortened: as §1
# [20] = tested on: RARb:RXRa (NR concentration 270 nM, RXRa partner concentration 90 nM)
# Procedure, shortened: as §1
Sequence,PBM binding z-score [1],PBM binding z-score [2],PBM binding z-score [3],PBM binding z-score [4],PBM binding z-score [5],PBM binding z-score [6],PBM binding z-score [7],PBM binding z-score [8],PBM binding z-score [9],PBM binding z-score [10],PBM binding z-score [11],PBM binding z-score [12],PBM binding z-score [13],PBM binding z-score [14],PBM binding z-score [15],PBM binding z-score [16],PBM binding z-score [17],PBM binding z-score [18],PBM binding z-score [19],PBM binding z-score [20]
TCTATTAGTTGATTAGGCCAACCGAAACAGCGGA,0.75,0.591,0.444,0.663,0.882,0.722,0.22,2.07,3.98,3.02,2.31,0.958,0.847,0.784,1.2,0.477,0.547,0.834,1.24,0.707
AGAATGATGTTAAGATCAGGGAAACAGAATACAT,-0.488,-0.548,-0.153,-0.269,-0.588,-0.205,0.948,-0.174,0.282,-0.132,-0.786,-0.128,-0.544,0.266,-0.958,-0.441,-0.00916,-0.274,0.423,-0.436
ACTCACGGGTCAACGAGGTTATAGCACGCGTATA,6.65,4.67,0.969,4.03,0.564,5.34,4.39,4.55,1.72,3.08,1.79,2.88,0.756,1.16,4.09,5.33,4.27,5.51,1.43,4.27
ACTAGCAGGCCAAGGCTCACTCAAGATTAGTCCG,-0.393,-0.377,-0.331,-0.701,-0.95,-0.271,0.588,0.682,-0.134,0.168,1.13,0.144,-0.648,-0.572,-0.478,-0.766,-0.282,-0.478,-0.56,0.257
TAGCCTAGGACATGGGCCAGTATACCACGCGAAC,-0.615,-0.64,-0.616,-0.618,-0.673,-0.454,0.715,-0.284,-0.595,-0.49,-1.18,-0.594,-0.263,-0.978,-0.814,-0.387,-0.477,-0.815,-0.515,0.0238
TAGCCTAGGTCAGATCGGGCAAGTATACGCTATA,1.87,1.1,-0.305,0.779,-0.322,1.74,0.654,0.623,-0.284,0.343,0.264,1.08,-0.209,-0.848,-0.0891,0.344,-0.431,1.06,-0.377,2.99
TTACCAAGGTGAAAGGTCGTCGATGCACGCCTTG,3.2,3.29,0.0373,2.77,-0.541,5.6,9.29,8.47,7.23,9,2.84,5.42,0.568,0.68,1.99,4.17,-0.076,6.52,-0.215,3.27
GCGACTGGAGCATCAGCAGGTTACCATAACTTAA,-0.588,-0.33,-0.742,-0.376,-1.27,0.165,0.329,-0.223,-0.632,-0.253,0.414,0.0135,-1.51,-0.56,-0.607,-0.228,-0.687,0.0402,-1.07,-0.26
CGTCCAAGGTCCTAGGAGGTCAGTGAAGACAGAT,1.97,1.66,0.256,1.71,-0.518,2.44,0.157,0.654,-0.57,0.21,-0.235,0.579,-1.17,-1.02,1.48,3.01,0.587,2.87,0.328,2.42
AGTAAAAGTTCAGGACGAGGTAACGTAAAGCACG,3.83,3.28,1.42,1.75,0.493,2.63,1.81,2.14,0.671,1.29,-0.481,0.814,0.943,1.31,1.74,2.71,1.45,2.39,0.986,3.85
CCTACTGGGCCAGGAAAGGTCATTGATTCAGTGA,3.42,4.12,3.32,3.74,-0.202,4.18,1.95,3.03,0.929,2.15,2.65,3.05,-0.225,-1.01,2.36,4.78,0.786,4.87,0.0596,3.71
ACTATTTGTTGACTTAGGGCAACCGATACGACGC,0.226,0.188,0.404,0.344,1.56,0.197,0.97,0.737,0.434,0.364,0.22,0.532,1.51,1.78,0.884,0.185,0.38,0.364,0.997,1.03
ATATGTAGGTTAATGGTCATTCAGGTTGGTTCGC,0.826,1.09,0.821,1.24,0.469,4.6,7.74,7.54,6.76,7.88,7.35,7.31,4.17,3.57,2.47,1.23,0.787,0.723,1.49,1.45
